In PubChem BioAssay:
Where “and” joins values, the source holds several entries; their conditions need not be identical. Equal values may be shown once. Calls of active or inactive are those of the source.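 The calls were made as follows, unless noted: active = compounds whose cell count with miR-34 switched on is under 0.7 times the count with it off; inactive = the rest.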

System: Aerobactin synthetase IucA (Klebsiella pneumoniae hvKP1)
Test: IucA enzyme inhibition, primary screen, biochemical, Spectrum library (AID 1346200; call rule not given here;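 also: 100% = wells without compound and 0% = wells lacking enzyme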)
Conditions: malachite green pyrophosphate, A620, at 8 µM, stronger effect = lower value

Compound | activity remaining
Nc1ncn[nH]1 | 92.7% (inactive)
CN1C2C[C@H](OC(=O)[C@H](CO)c3ccccc3)C[C@H]1[C@@H](O)C2 | 109% (inactive)
Oc1ccc2c3c1OC1[C@@H](O)CC[C@@]4(O)[C@@H](C2)N(CC2CCC2)CC[C@]314 (stereo not given in full) | 103% (inactive)
C=C[C@H]1CN2CC[C@H]1C[C@@H]2[C@H](O)c1ccnc2ccccc12 | 125% (inactive)

System: not listed separately
Test: viability loss with induced miR-34 in A549 – imaging, A549 dox-inducible miR-34, nuclei and caspase counts, primary screen (AID 1347080)
Conditions: A549 miR-34 inducible, Hoechst nuclei count, 48 h; stronger effect = lower value

Compound | fold change
O=C1CC[C@@]2(O)[C@H]3Cc4ccc(O)c5c4C2(CCN3CC2CC2)[C@H]1O5 | 0.853 (inactive)
C=C[C@H]1CN2CC[C@H]1C[C@@H]2[C@@H](OC(=O)OCC)c1ccnc2ccc(OC)cc12 | 0.94 (inactive)
COc1cccc([C@]2(O)CCCC[C@H]2CN(C)C)c1 | 0.9 (inactive)
NC1C[C@H]1c1ccccc1 (stereo not given in full) | 0.916 (inactive)
C[C@@H]1O[C@@H](O[C@H]2C[C@@H](O)[C@]3(CO)C4C(CC[C@]3(O)C2)[C@@]2(O)CC[C@H](C3=CC(=O)OC3)[C@@]2(C)C[C@H]4O)[C@H](O)[C@H](O)[C@H]1O (stereo not given in full) | 0.536 (active)
CC(C)C[C@@H](CN)CC(=O)O | 0.933 (inactive)
CC1[C@H](C)OC(=O)CC(O)CC(O)CC(O)CCC(O)C(O)C[C@]2(O)CC(O)C(C(=O)O)C(CC(OC3O[C@H](C)[C@@H](O)[C@H](N)[C@@H]3O)/C=C/C=C/C=C/C=C/CC/C=C/C=C/[C@H](C)[C@H]1O)O2 (stereo not given in full) | 0.841 (inactive)
C[N+](C)(C)CC(=O)[O-] | 0.862 (inactive)
C#CC1(O)CCC2C3CCC4=CC(=O)CCC4(C)C3CCC21C (stereo not given) | 0.935 (inactive)
CCC(=O)O[C@H]1CCC2C3CCC4=CC(=O)CC[C@]4(C)C3CC[C@@]21C (stereo not given in full) | 0.927 (inactive)
CCN1C[C@@]2(COC)C3[C@@H](OC)[C@H]4[C@@H]1[C@]3(C(OC)C[C@H]2O)C1C[C@@]2(O)[C@H](OC(=O)c3ccccc3)C1[C@]4(OC(C)=O)[C@@H](O)[C@@H]2OC (stereo not given in full) | 0.875 (inactive)
C=CCN1CC[C@]23c4c5ccc(O)c4OC2C(=O)CC[C@@]3(O)[C@H]1C5 (stereo not given in full) | 0.923 (inactive)
C=C1CC2C(CC[C@]3(C)C(=O)CCC23)[C@@]2(C)C=CC(=O)C=C12 (stereo not given in full) | 0.911 (inactive) and 0.833 (inactive)
CC(CO)NC(=O)C1C=C2c3cccc4[nH]cc(c34)C[C@H]2N(C)C1 (stereo not given in full) | 0.895 (inactive)
C[C@]12CCC(=O)C=C1C=CC1C2CC[C@@]2(C)C1CC[C@@]2(O)CCC(=O)O (stereo not given in full) | 0.912 (inactive)
CN1C2C[C@H](OC(=O)[C@H](CO)c3ccccc3)C[C@H]1[C@@H](O)C2 | 0.908 (inactive)
Oc1ccc2c3c1OC1[C@@H](O)CC[C@@]4(O)[C@@H](C2)N(CC2CCC2)CC[C@]314 (stereo not given in full) | 0.892 (inactive)
C=C[C@H]1CN2CC[C@H]1C[C@@H]2[C@H](O)c1ccnc2ccccc12 | 0.93 (inactive)

Same assay, conditions: A549 miR-34 inducible, Hoechst nuclei count, 48 h; measured here: relative caspase fold change +Dox/-Dox

Compound | fold change
O=C1CC[C@@]2(O)[C@H]3Cc4ccc(O)c5c4C2(CCN3CC2CC2)[C@H]1O5 | 4.3
C=C[C@H]1CN2CC[C@H]1C[C@@H]2[C@@H](OC(=O)OCC)c1ccnc2ccc(OC)cc12 | 1.23
COc1cccc([C@]2(O)CCCC[C@H]2CN(C)C)c1 | 6.33
NC1C[C@H]1c1ccccc1 (stereo not given in full) | 1.81
C[C@@H]1O[C@@H](O[C@H]2C[C@@H](O)[C@]3(CO)C4C(CC[C@]3(O)C2)[C@@]2(O)CC[C@H](C3=CC(=O)OC3)[C@@]2(C)C[C@H]4O)[C@H](O)[C@H](O)[C@H]1O (stereo not given in full) | 2.2
CC(C)C[C@@H](CN)CC(=O)O | 3.45
CC1[C@H](C)OC(=O)CC(O)CC(O)CC(O)CCC(O)C(O)C[C@]2(O)CC(O)C(C(=O)O)C(CC(OC3O[C@H](C)[C@@H](O)[C@H](N)[C@@H]3O)/C=C/C=C/C=C/C=C/CC/C=C/C=C/[C@H](C)[C@H]1O)O2 (stereo not given in full) | 0.89
C[N+](C)(C)CC(=O)[O-] | 4.05
C#CC1(O)CCC2C3CCC4=CC(=O)CCC4(C)C3CCC21C (stereo not given) | 2.1
CCC(=O)O[C@H]1CCC2C3CCC4=CC(=O)CC[C@]4(C)C3CC[C@@]21C (stereo not given in full) | 4.54
CCN1C[C@@]2(COC)C3[C@@H](OC)[C@H]4[C@@H]1[C@]3(C(OC)C[C@H]2O)C1C[C@@]2(O)[C@H](OC(=O)c3ccccc3)C1[C@]4(OC(C)=O)[C@@H](O)[C@@H]2OC (stereo not given in full) | 3.63
C=CCN1CC[C@]23c4c5ccc(O)c4OC2C(=O)CC[C@@]3(O)[C@H]1C5 (stereo not given in full) | 2.03
C=C1CC2C(CC[C@]3(C)C(=O)CCC23)[C@@]2(C)C=CC(=O)C=C12 (stereo not given in full) | 1 and 2.69
CC(CO)NC(=O)C1C=C2c3cccc4[nH]cc(c34)C[C@H]2N(C)C1 (stereo not given in full) | 3.49
C[C@]12CCC(=O)C=C1C=CC1C2CC[C@@]2(C)C1CC[C@@]2(O)CCC(=O)O (stereo not given in full) | 3.05
CN1C2C[C@H](OC(=O)[C@H](CO)c3ccccc3)C[C@H]1[C@@H](O)C2 | 0.859
Oc1ccc2c3c1OC1[C@@H](O)CC[C@@]4(O)[C@@H](C2)N(CC2CCC2)CC[C@]314 (stereo not given in full) | 2.83
C=C[C@H]1CN2CC[C@H]1C[C@@H]2[C@H](O)c1ccnc2ccccc12 | 2.81
